D3 ag = qHTS of D3 Dopamine Receptor Agonist: qHTS; max activation, %; AID 652048, 2013; D(3) dopamine receptor (Homo sapiens), P35462; 0.58% of 410,000 active; D3R DiscoveRx beta-arrestin cells, luminescence, 90 min; in the data active = max activation above about 30%; note: 0% is about no effect
Target sequence (P35462 whole entry, looked up): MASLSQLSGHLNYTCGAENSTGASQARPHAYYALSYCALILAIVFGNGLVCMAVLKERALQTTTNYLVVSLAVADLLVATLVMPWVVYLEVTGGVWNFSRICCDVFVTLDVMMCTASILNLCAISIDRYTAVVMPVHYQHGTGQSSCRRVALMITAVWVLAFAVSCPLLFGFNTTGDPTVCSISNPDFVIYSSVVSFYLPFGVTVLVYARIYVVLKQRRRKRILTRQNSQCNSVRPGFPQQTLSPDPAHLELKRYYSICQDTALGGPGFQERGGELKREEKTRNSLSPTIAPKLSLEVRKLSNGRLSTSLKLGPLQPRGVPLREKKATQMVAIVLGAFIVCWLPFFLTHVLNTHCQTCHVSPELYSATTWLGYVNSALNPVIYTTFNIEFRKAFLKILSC
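Agonist-mode cell screen: cells plated at 1500/well and incubated overnight at 37 °C, then exposed to library compounds for 90 min at 37 °C. Detection reagent was added for 30–60 min at room temperature, and luminescence was read.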
DT40 TDP1 CPT = qHTS for Inhibitors of human tyrosyl-DNA phosphodiesterase 1 (TDP1): qHTS in cells in presence of CPT; chicken DT40 Tdp1-/-;hTDP1 cells + 20 nM CPT, ATP luminescence, 48 h; Potency, µM (highest dose often 46.2 µM), without a hit: top-dose activity change, negative = growth inhibition, hits mostly inhibitors; 12% of 420,000 active; AID 686979, 2013; note: potency is the fitted concentration of half-maximal effect; % is set by controls: 0 for no effect and ±100 for the full control effect; nearly all actives have a fitted effect of over 55% in size
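Cell growth measured by CellTiter-Glo luminescence after a minimum 48 h, 37 C compound exposure with 20 nM CPT in Tdp1-knockout DT40 cells stably expressing hTDP1, seeded 400/well; qHTS titration format.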
DRD3 antagonist = qHTS of D3 Dopamine Receptor Antagonist: qHTS. 2.5% of 360,000 active. max response, negative = inhibition, %. D3R cells, DiscoveRx beta-arrestin luminescence, antagonist mode; active compounds read low; in the data active = max response below about -50%; inconclusive = no clear call, values can overlap the other calls; note: % is set by controls: 0 for no effect and ±100 for the full control effect
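Cells plated overnight at 1500 cells/well, then exposed to library compounds with dopamine controls for 90 minutes at 37 degrees C. DiscoveRx reagent added for 30–60 minutes at room temperature; luminescence read, quantitative HTS format.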
ClpP mod = qHTS Assay for Activators of ClpP; ATP-dependent Clp protease proteolytic subunit (Bacillus subtilis (strain 168)), P80244; purified B. subtilis ClpP, FRET peptide cleavage, 20 min; Potency, µM (titrated, usually from 57.5 µM), for inactives: at the top dose activity change, negative = active; 1.9% of 340,000 active; active = well fitted falling curve with a large enough effect; inconclusive = small, poorly fitted or top-dose-only effect; inactive = no such curve, though single readings can be large or run the other way; note: potency is the fitted concentration of half-maximal effect; the source files actives as falling curves though it sought activators and does not explain the sign; nearly all actives have a fitted effect of over 65% in size
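ClpP 10 microg/mL final, pH 8 Tris/KCl buffer with BSA, glycerol, Tween-20; compound pinned in; FRET-FV substrate; RT 20 min; Ex320/Em430; ΔFRET vs ADEP 5.8 microM, DMSO, no enzyme.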
IL-1B inflam inh = qHTS for Inhibitors of Inflammasome Signaling: IL-1-beta AlphaLISA Primary Screen | THP-1 LPS/ATP IL-1B secretion, AlphaLISA, 16 h; active compounds read low | activity change, % at 57.5 µM | 4.7% of 360,000 active | AID 743279, 2014; in the data active = activity change below about -50%; inconclusive = mostly about -30% to -49%; note: % is set by controls: 0 for no effect and ±100 for the full control effect
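Secreted IL-1B measured by AlphaLISA bead assay after 16 h compound exposure of THP-1 cells; compounds (final up to 57.5 uM) added 1 h before LPS (250 ng/mL) and ATP (1.25 mM) stimulation; lower signal means less secretion.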
DT40 TDP1 no CPT = qHTS for Inhibitors of human tyrosyl-DNA phosphodiesterase 1 (TDP1): qHTS in cells in absence of CPT; AID 686978, 2013; DT40 Tdp1-/- hTDP1 cells, no CPT, ATP luminescence, 48 h; Potency, µM (series often up to 46.2 µM), without a hit: at the highest dose activity change, negative = growth inhibition, usual class: inhibitors; 15% of 420,000 active; note: potency is the fitted concentration of half-maximal effect; % is set by controls: 0 for no effect and ±100 for the full control effect; nearly all actives have a fitted effect of over 55% in size
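A cellular qHTS used chicken DT40 cells lacking endogenous Tdp1 but carrying stably transfected human TDP1. Compounds were applied without camptothecin, and cell growth kinetics were judged by ATP-dependent luminescence after ≥48 hr.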
* marks the source's active call; other numbers are inactive results; u = inconclusive; x = no result given. Most compounds without a hit are left out; they make up all but 21% or so of the library. Unless noted, calls come from the whole dose curve; as a rule, active = well fitted inhibition curve with a large enough effect; inconclusive = small, poorly fitted or top-dose-only effect; inactive = flat fitted curve, though single readings scatter.

SMILES | D3 ag | DT40 TDP1 CPT | DRD3 antagonist | ClpP mod | IL-1B inflam inh | DT40 TDP1 no CPT
COc1cc(/C=C/c2nc(C#N)c(N3CCC(C)CC3)o2)cc(OC)c1OC | -5 | 10µM* | x | 4% | x | 7.3µM*
Cc1ccccc1NC(=O)c1ccc2ccccc2c1 | 3 | -17% | 2 | -2% | -4 | -10%
CSc1nnc(C(C)c2ncc(C(F)(F)F)cc2Cl)n1C (configuration not stated) | -1 | 6% | 2 | x | -6 | u
Cc1nc(N2CCOCC2)c2c(C(=O)N(C)Cc3ccccc3)c(C)oc2n1 | -7 | -3% | x | 3% | x | -5%
CCOc1ccc(N(C)S(=O)(=O)c2ccc(C)c(C(=O)Nc3nnc(C4CC4)s3)c2)cc1 | -3 | -9% | -8 | -6% | -3 | 4.6µM*
O=C(COC(=O)c1cccc(S(=O)(=O)N2CCc3ccccc3C2)c1)NCc1ccco1 | -13 | -8% | -26 | -1% | 12 | -21%
CC1(NC(=O)Cc2csc(-c3ccc(Cl)cc3)n2)CCS(=O)(=O)C1 (configuration not stated) | 9 | u | -4 | -23% | 8 | -30%
O=C(CN1C(=O)c2ccccc2C1=O)Nc1ccc2c(c1)OCO2 | -2 | -18% | 17 | 0% | 0 | 6%
Cc1ccc(CNC(=O)CSc2n[nH]c(-c3ccc(F)cc3)n2)cc1 | 1 | u | x | -2% | x | 16µM*
CC(=O)N1c2ccc(S(=O)(=O)NCC3CCC(C(=O)Nc4cccc(C)c4C)CC3)cc2CC1C (configuration not stated) | -9 | u | x | -1% | x | 21µM*
CC(=C/C(=O)O)/C=C/c1ccc(Cl)o1 | 2 | -24% | 14 | 2% | 21 | -15%
CC1(C)C[C@@H]2C(=O)CCC3O[C@@]3(C)CCC21 (some centres not stated) | x | 18% | x | x | x | 1%
CN(C)S(=O)(=O)c1ccc(NCC2COc3ccccc3O2)c([N+](=O)[O-])c1 (configuration not stated) | -8 | 16µM* | u | -2% | -22 | 23µM*
CCCCOc1ccc(C(=O)N/C(=C\c2cccc([N+](=O)[O-])c2)C(=O)OCCC)cc1 | 11 | 0% | 5 | 1% | -8 | -5%
CCOc1cc(/C=C2\NC(=O)NC2=O)ccc1OC(C)C(=O)O (configuration not stated) | 1 | -6% | 2 | x | 4 | u
COc1ccc2ccccc2c1CN1CCN(Cc2ccccc2)CC1 | -30 | -27% | -71* | -3% | 0 | u
Cc1ccc(CNC(=O)c2cccc3c2C(=O)c2ccc(N4CCOCC4)cc2S3(=O)=O)cc1 | 26 | u | 28 | -1% | -2 | u
CCOC(=O)N1CCN(C(=O)C[C@@H]2C[C@@]3(C(=O)OC)CC(C)(C)CC=C3N(CCc3ccc(OC)c(OC)c3)C2=O)CC1 | -1 | u | 8 | 1% | u | 16µM*
COc1ccc(C(=O)CCc2ccccc2)cc1 | 2 | 1% | 6 | -1% | -52* | -2%
Cc1nn(-c2ccccc2)c2c1C1(C(=O)N(C(C)C)c3ccccc31)C(C#N)=C(N)O2 (configuration not stated) | -10 | 9.2µM* | 21 | -1% | 1 | 16µM*
COc1ccc(C(=O)NNC(=O)c2cccc(S(=O)(=O)N3CCOCC3)c2)cc1 | 1 | -14% | 7 | x | 22 | -11%
COc1ccc(-n2c(=O)c3c4c(sc3n(Cc3ccccc3)c2=O)CCC4)c(OC)c1 | 3 | u | x | 0% | x | 23µM*
COc1ccc2cc(C(=O)C3CCCN(Cc4cnc(C)s4)C3)ccc2c1 (configuration not stated) | -21 | 23µM* | -27 | x | -66* | 16µM*
COc1ccc(CNS(=O)(=O)CCNC(=O)c2ccc3c(c2)OCO3)cc1 | -4 | 4% | 3 | x | 9 | -17%
